These results are taken from PubChem BioAssay (NCI).

Test systems include NCI-H23 lung; NCI-H226 lung; NCI-H322M lung; HOP-62 NSCLC; NCI-H460 lung; HOP-92 NSCLC; NCI-H522 lung; A549/ATCC NSCLC; 786-0 renal; COLO 205 colon; DU-145 prostate; K-562 leukemia; MALME-3M melanoma; MDA-MB-231 breast; RXF 393 renal; SF-268 CNS; SF-295 CNS; SF-539 CNS; UACC-257 melanoma; M14 melanoma.
What all share (test): NCI-60 one-dose screen, 48 h (100 = growth as untreated, 0 = no growth, -100 = all killed)
Common to all, as to details: 10 µM unless noted

About 83,000 compounds went through this panel and 20% of them were active in at least one assay; those are over-represented in the sample as a whole.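 Results are percent growth after 48 hours of single-concentration exposure. 100 means growth as in untreated cells, lower positive values show inhibition; negative values down to -100 show cell death.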 A number with no mark means an inactive call. Activity calls are given as the source filed them. How the source made its calls: active means growth percent below 10; inactive means the rest.

Take `O=C(N/N=C/C[C@@H]1[C@@H](/C=C/[C@@H](O)COc2cccc(Cl)c2)[C@H](O)C[C@@H]1O)c1ccncc1`: the growth was 98.2% with NCI-H23 lung; 89.3% in the test on NCI-H226 lung; 101% in the test on NCI-H322M lung; 79.4% in the test with HOP-62 NSCLC; 102% with NCI-H460 lung; 93.7% with HOP-92 NSCLC. The growth was 69.9% in the test on NCI-H522 lung; 89% in the test on A549/ATCC NSCLC; 105% with 786-0 renal; 113% in the test with COLO 205 colon; 108% with DU-145 prostate; 95.9% in the test on K-562 leukemia. The growth in the test on MALME-3M melanoma is 98.1%; in the test on MDA-MB-231 breast, 101%; in the test on RXF 393 renal it was 105%; with SF-268 CNS, 103%; in the test with SF-295 CNS, 99.5%; in the test with SF-539 CNS it was 104%. For the same compound, the growth is 77.5% with UACC-257 melanoma and 99.6% in the test with M14 melanoma.

With `COc1ccc2nc(-c3ccc(Cl)cc3)cc(C(=O)N3N=C(c4ccc(N)cc4)CC3c3ccccc3)c2c1` (stereo not given), the growth was 62% with NCI-H23 lung; 63.8% in the test with NCI-H226 lung; 54% with NCI-H322M lung; 42.5% with HOP-62 NSCLC; 25.5% in the test with NCI-H460 lung; 58.9% in the test with HOP-92 NSCLC. Besides, the growth is 34.7% in the test with NCI-H522 lung; 46.9% with A549/ATCC NSCLC; 31.8% in the test on 786-0 renal; 42.3% with COLO 205 colon; 55% with DU-145 prostate; 17.5% in the test on K-562 leukemia. The growth with MALME-3M melanoma was 62.5%; in the test with MDA-MB-231 breast, 83.8%; with RXF 393 renal, 35.3%; in the test with SF-268 CNS, 48.3%; with SF-295 CNS it was 24.2%; in the test on SF-539 CNS, 43.4%. Besides, the growth with UACC-257 melanoma is 67.1%; with M14 melanoma, 38.9%.

Take `CCO/C=N/S(=O)(=O)c1cc2c(cc1Cl)NC=NS2(=O)=O`: the growth was 103% in the test on NCI-H23 lung; 98.7% in the test on NCI-H226 lung; 111% in the test with NCI-H322M lung; 93.9% with HOP-62 NSCLC; 106% in the test on NCI-H460 lung; 92.2% with HOP-92 NSCLC. For the same compound, the growth with NCI-H522 lung is 99.4%; in the test with A549/ATCC NSCLC, 89%; with 786-0 renal, 100%; with COLO 205 colon it was 108%; in the test with DU-145 prostate, 108%; in the test on K-562 leukemia it was 99.9%. The growth was 107% in the test on MALME-3M melanoma; 106% in the test with MDA-MB-231 breast; 103% in the test with RXF 393 renal; 103% in the test on SF-268 CNS; 104% with SF-295 CNS; 98.1% in the test on SF-539 CNS. For the same compound, the growth with UACC-257 melanoma was 90.2%; in the test with M14 melanoma it was 101%.

Consider `Nc1ccc(C2=NN(C(=O)c3cc(-c4ccc(Cl)cc4)nc4ccccc34)C(c3ccccc3)C2)cc1` (stereo not given), for which the growth with NCI-H23 lung is 43.6%; in the test with NCI-H226 lung, 53%; in the test on NCI-H322M lung, 45.7%; in the test on HOP-62 NSCLC, 35.4%; in the test on NCI-H460 lung, 18.8%; in the test with HOP-92 NSCLC, 50.9%. Further, the growth was 24% with NCI-H522 lung; 40.7% with A549/ATCC NSCLC; 21.7% with 786-0 renal; 30% in the test with COLO 205 colon; 33.2% with DU-145 prostate; 15.6% with K-562 leukemia. In addition, the growth in the test with MALME-3M melanoma is 52.5%; with MDA-MB-231 breast it was 61.2%; in the test on RXF 393 renal, -3.58% (active); in the test with SF-268 CNS, 57.3%; with SF-295 CNS, 13.1%; in the test with SF-539 CNS, 14.9%. The growth was 55.3% in the test on UACC-257 melanoma and 16.9% in the test with M14 melanoma.

In the case of `COc1cc(/C=C/C(=O)c2cccs2)ccc1OCc1ccc(Cl)nc1`, the growth with NCI-H23 lung was 77.5%; in the test with NCI-H226 lung it was 86.8%; in the test on NCI-H322M lung, 85.9%; in the test with HOP-62 NSCLC, 102%; with NCI-H460 lung it was 83.6%; in the test on HOP-92 NSCLC it was 85.2%. For the same compound, the growth was 86.1% in the test on NCI-H522 lung; 99% in the test with A549/ATCC NSCLC; 75.3% in the test with 786-0 renal; 98.1% in the test with COLO 205 colon; 47.7% with DU-145 prostate; 41.3% in the test on K-562 leukemia. In addition, the growth in the test on MALME-3M melanoma is 81.9%; with MDA-MB-231 breast, 82.8%; in the test on RXF 393 renal, 94.9%; in the test on SF-268 CNS, 85.1%; in the test with SF-295 CNS, 105%; with SF-539 CNS, 91%. Further, the values for the growth in the test with UACC-257 melanoma and with M14 melanoma were 91.3% and 82%, respectively.

`Cc1cc(Nc2nc(SCc3ccc(C(=O)Nc4ccc(F)cc4N)cc3)nn3cccc23)n[nH]1`: the growth in the test on NCI-H23 lung is 42.8%; in the test on NCI-H226 lung, 51.6%; in the test on NCI-H322M lung, 52.8%; in the test with HOP-62 NSCLC, 23.4%; in the test on NCI-H460 lung, 9.98% (active); in the test on HOP-92 NSCLC, 53.6%. In addition, the growth in the test with NCI-H522 lung is -14.8% (active); in the test on A549/ATCC NSCLC it was 30.8%; in the test with 786-0 renal, 44.1%; in the test on COLO 205 colon, -39.9% (active); in the test on DU-145 prostate, 20.1%; with K-562 leukemia, 7.36% (active). In addition, the growth was 53.7% with MALME-3M melanoma; 22.8% in the test with MDA-MB-231 breast; 23.5% with RXF 393 renal; 28.2% in the test on SF-268 CNS; 18% in the test with SF-295 CNS; 8.82% (active) in the test with SF-539 CNS. For the same compound, the values for the growth in the test with UACC-257 melanoma and with M14 melanoma were 67.6% and 38.9%, respectively.

In the case of `C#CC[C@@H]1C[C@]2(C)[C@H]3CC[C@@H]4[C@H]5[C@H](C(=C)C)CC[C@]5(C(=O)O)CC[C@@]4(C)[C@]3(C)CC[C@H]2C(C)(C)[C@H]1O`, the growth in the test on NCI-H23 lung is 47.9%; with NCI-H226 lung, 29.1%; in the test on NCI-H322M lung it was 67.5%; in the test on HOP-62 NSCLC, 59%; with NCI-H460 lung it was 10.4%; with HOP-92 NSCLC, -6.27% (active). The growth in the test with NCI-H522 lung was 61.8%; with A549/ATCC NSCLC, 16.9%; in the test with 786-0 renal, -1.51% (active); in the test on COLO 205 colon, 83.2%; in the test on DU-145 prostate, 57.4%; with K-562 leukemia, 35.1%. Moreover, the growth with MALME-3M melanoma was 53%; with MDA-MB-231 breast, 20.8%; in the test with RXF 393 renal, 6.63% (active); in the test on SF-268 CNS it was 66.5%; in the test on SF-295 CNS, 12.8%; in the test with SF-539 CNS, 53.8%. In addition, the results for the growth in the test with UACC-257 melanoma and with M14 melanoma were 70.9% and 60.3%, respectively.
